Results on nine molecules are retold here after PubChem BioAssay (NCI).

Test [1] can be described thus: NCI Yeast Anticancer Drug Screen. Data for the rad50 strain (AID 155).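 Also: 0% = growth of vehicle-only cultures of the same strain.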 Particulars: S. cerevisiae rad50 strain growth inhibition, stronger effect = higher value. The gist of the method:
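Vehicle-treated cultures provide the reference for the growth inhibition reported for compound-exposed, repair-deficient yeast.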

Test [2] is described as follows: NCI Yeast Anticancer Drug Screen. Data for the mec2-1 strain (AID 157). Particulars: S. cerevisiae mec2-1 strain, stronger effect = higher value. The gist of the method:
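Vehicle-treated cultures served as reference for growth inhibition of compound-exposed mec2-1 yeast.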

Test [3] is described as follows: NCI Yeast Anticancer Drug Screen. Data for the sgs1 mgt1 strain (AID 161).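 Also: 0% = growth of cultures given vehicle only.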 To be noted: S. cerevisiae sgs1 mgt1 strain, stronger effect = higher value. The gist of the method: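 Mutant yeast exposed to compound; growth scored against vehicle-only wells.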
Test [4] is described as follows: NCI Yeast Anticancer Drug Screen. Data for the cln2 rad14 strain (AID 165).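 Also: 0% = growth equal to vehicle treated cultures.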 Particulars: S. cerevisiae cln2 rad14 strain, stronger effect = higher value. In outline:
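Each compound was tested on cln2 rad14 yeast. Inhibition of growth was calculated against vehicle-exposed controls.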

A short description of test [5]: NCI Yeast Anticancer Drug Screen. Data for the bub3 strain (AID 167). Particulars: S. cerevisiae bub3 mutant strain, stronger effect = higher value. In outline:
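Mutant yeast screening strain plus compound; vehicle-treated cultures serve as the 0% inhibition reference.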

A short description of test [6]: NCI Yeast Anticancer Drug Screen. Data for the mlh1 rad18 strain (AID 175). Particulars: S. cerevisiae mlh1 rad18 strain growth inhibition, stronger effect = higher value. In outline:
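Vehicle-treated cultures served as the reference for growth inhibition in a yeast strain carrying DNA damage repair alterations exposed to each compound.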

[7] abbreviates: at 5.0 µM (retest, dose inferred, filed as 0.5).
Setting [8] is: at 50.0 µM (retest, dose inferred, filed as 5.0).

About 79,000 compounds went through this panel and 15% of them were active in at least one assay; those are over-represented in the sample as a whole. Unmarked numbers belong to inactive results. Calls of active or inactive are those of the source. Rule as the data show it: active = growth inhibition above about 70%; inactive = the rest.

In the case of `CC(=O)C1=C(C)O/C(=C/c2ccc(Cl)cc2)C1=O`, the growth inhibition in test [1] (setting [7]) is 27%; in test [1] (setting [8]) it was 94% (active); in test [1] (at 50.0 µM), 49.5%; in test [2] (setting [7]) it was 28%; in test [2] (setting [8]), 99% (active); in test [2] (at 50.0 µM), 32%. Moreover, the growth inhibition in test [3] (setting [7]) was 34%; in test [3] (setting [8]), 99% (active); in test [3] (at 50.0 µM), 85.7% (active); in test [4] (setting [7]), 34%; in test [4] (setting [8]) it was 90% (active); in test [4] (at 50.0 µM), 79% (active). For the same molecule, the growth inhibition is 31% in test [5] (setting [7]); 99% (active) in test [5] (setting [8]); 83.2% (active) in test [5] (at 50.0 µM); 34% in test [6] (setting [7]); 98% (active) in test [6] (setting [8]); 91.8% (active) in test [6] (at 50.0 µM).
Take `CN(C)C(=S)S(=O)(=O)CCCCS(=O)(=O)C(=S)N(C)C`: the growth inhibition was -1% in test [1] (setting [7]); 3% in test [1] (setting [8]); 86.3% (active) in test [1] (at 50.0 µM); 3% in test [2] (setting [7]); 8% in test [2] (setting [8]); 32.1% in test [2] (at 50.0 µM). The growth inhibition in test [3] (setting [7]) is 2%; in test [3] (setting [8]), 11%; in test [3] (at 50.0 µM) it was 92.3% (active); in test [4] (setting [7]), -6%; in test [4] (setting [8]), -1%; in test [4] (at 50.0 µM), 9%. Further, the growth inhibition in test [5] (setting [7]) is -2%; in test [5] (setting [8]), 0%; in test [5] (at 50.0 µM), 20.9%; in test [6] (setting [7]), -3%; in test [6] (setting [8]), 7%; in test [6] (at 50.0 µM) it was 81.8% (active).
For `Oc1ccc(O)c2c(O)c3ccccc3c(O)c12`, the growth inhibition was 24% in test [1] (setting [7]); 86% (active) in test [1] (setting [8]); 76.7% (active) in test [1] (at 50.0 µM); 15% in test [2] (setting [7]); 77% (active) in test [2] (setting [8]); 50.4% in test [2] (at 50.0 µM). Further, the growth inhibition was 10% in test [3] (setting [7]); 85% (active) in test [3] (setting [8]); 80.5% (active) in test [3] (at 50.0 µM); 15% in test [4] (setting [7]); 58% in test [4] (setting [8]); 30.9% in test [4] (at 50.0 µM). Besides, the growth inhibition is 3% in test [5] (setting [7]); 82% (active) in test [5] (setting [8]); 65.7% in test [5] (at 50.0 µM); 20% in test [6] (setting [7]); 94% (active) in test [6] (setting [8]); 78.9% (active) in test [6] (at 50.0 µM).
In the case of `CCCCc1c2c(nc3c1CC/C(=C\c1ccc([N+](=O)[O-])cc1)C3=O)CCCC2`, the growth inhibition in test [1] (setting [7]) was 92% (active); in test [1] (setting [8]) it was 92% (active); in test [1] (at 50.0 µM) it was 88.5% (active); in test [2] (setting [7]) it was 97% (active); in test [2] (setting [8]) it was 94% (active); in test [2] (at 50.0 µM), 92.6% (active). The growth inhibition in test [3] (setting [7]) is 38%; in test [3] (setting [8]), 92% (active); in test [3] (at 50.0 µM), 89.8% (active); in test [4] (setting [7]), 97% (active); in test [4] (setting [8]), 93% (active); in test [4] (at 50.0 µM), 88.1% (active). Moreover, the growth inhibition in test [5] (setting [7]) was 98% (active); in test [5] (setting [8]) it was 91% (active); in test [5] (at 50.0 µM), 88.5% (active); in test [6] (setting [7]), 96% (active); in test [6] (setting [8]), 88% (active); in test [6] (at 50.0 µM), 89.6% (active).
For the molecule `CC(C)(C)C1=CC(N2CCCCC2)(C(C)(C)C)C=C(C(C)(C)C)C1=O`, the growth inhibition in test [1] (setting [7]) was 0%; in test [1] (setting [8]) it was 55%; in test [1] (at 50.0 µM), 93.8% (active); in test [2] (setting [7]), -2%; in test [2] (setting [8]) it was 64%; in test [2] (at 50.0 µM) it was 91.8% (active). Further, the growth inhibition is 3% in test [3] (setting [7]); 77% (active) in test [3] (setting [8]); 95.3% (active) in test [3] (at 50.0 µM); -3% in test [4] (setting [7]); 30% in test [4] (setting [8]); 65.3% in test [4] (at 50.0 µM). In addition, the growth inhibition in test [5] (setting [7]) was -6%; in test [5] (setting [8]) it was 35%; in test [5] (at 50.0 µM), 81.2% (active); in test [6] (setting [7]), 0%; in test [6] (setting [8]), 73% (active); in test [6] (at 50.0 µM), 94.8% (active).
As to `CN(C)CCCCCNc1c2ccccc2nc2cccc([N+](=O)[O-])c12`, the growth inhibition in test [1] (setting [7]) is 73% (active); in test [1] (setting [8]), 95% (active); in test [1] (at 50.0 µM), 90% (active); in test [2] (setting [7]) it was 52%; in test [2] (setting [8]), 97% (active); in test [2] (at 50.0 µM), 91.2% (active). Besides, the growth inhibition in test [3] (setting [7]) is 29%; in test [3] (setting [8]), 33%; in test [3] (at 50.0 µM) it was 89.2% (active); in test [4] (setting [7]), 37%; in test [4] (setting [8]), 62%; in test [4] (at 50.0 µM), 92.3% (active). In addition, the growth inhibition was 23% in test [5] (setting [7]); 47% in test [5] (setting [8]); 89% (active) in test [5] (at 50.0 µM); 78% (active) in test [6] (setting [7]); 96% (active) in test [6] (setting [8]); 87.7% (active) in test [6] (at 50.0 µM).
Turning to `CSC(=S)N/N=C\C(C)=N/N=C(N)N`, the growth inhibition in test [1] (setting [7]) was 14%; in test [1] (setting [8]) it was 92% (active); in test [1] (at 50.0 µM) it was 94% (active); in test [2] (setting [7]) it was 16%; in test [2] (setting [8]), 93% (active); in test [2] (at 50.0 µM), 74.5% (active). Also, the growth inhibition in test [3] (setting [7]) is 53%; in test [3] (setting [8]), 92% (active); in test [3] (at 50.0 µM) it was 85.4% (active); in test [4] (setting [7]), -14%; in test [4] (setting [8]), 89% (active); in test [4] (at 50.0 µM) it was 18.9%. The growth inhibition in test [5] (setting [7]) was -4%; in test [5] (setting [8]) it was 92% (active); in test [5] (at 50.0 µM), 86.4% (active); in test [6] (setting [7]), 30%; in test [6] (setting [8]) it was 90% (active); in test [6] (at 50.0 µM), 93.7% (active).
Turning to `C[N+]1(c2ccccc2)C=C(c2ccccc2)SC1=S` (configuration not stated), the growth inhibition in test [1] (setting [7]) is 7%; in test [1] (setting [8]) it was 86% (active); in test [1] (at 50.0 µM) it was 67.8%; in test [2] (setting [7]), 25%; in test [2] (setting [8]), 68%; in test [2] (at 50.0 µM), 20.6%. Further, the growth inhibition in test [3] (setting [7]) was -8%; in test [3] (setting [8]) it was 36%; in test [3] (at 50.0 µM), 60.5%; in test [4] (setting [7]) it was 1%; in test [4] (setting [8]) it was 10%; in test [4] (at 50.0 µM), 23.4%. For the same molecule, the growth inhibition was 13% in test [5] (setting [7]); 67% in test [5] (setting [8]); 54.8% in test [5] (at 50.0 µM); 12% in test [6] (setting [7]); 75% (active) in test [6] (setting [8]); 74.8% (active) in test [6] (at 50.0 µM).
In the case of `ClC1(Cl)C(Cl)(Cl)C12c1ccccc1-c1ccccc12`, the growth inhibition is 14% in test [1] (setting [7]); 94% (active) in test [1] (setting [8]); 98.6% (active) in test [1] (at 50.0 µM); -26% in test [2] (setting [7]); 97% (active) in test [2] (setting [8]); 98.8% (active) in test [2] (at 50.0 µM). Further, the growth inhibition in test [3] (setting [7]) was 15%; in test [3] (setting [8]) it was 98% (active); in test [3] (at 50.0 µM) it was 99% (active); in test [4] (setting [7]), 2%; in test [4] (setting [8]), 95% (active); in test [4] (at 50.0 µM) it was 86.8% (active). Besides, the growth inhibition in test [5] (setting [7]) was 28%; in test [5] (setting [8]), 95% (active); in test [5] (at 50.0 µM), 98% (active); in test [6] (setting [7]), 29%; in test [6] (setting [8]) it was 96% (active); in test [6] (at 50.0 µM), 98.6% (active).
